# Data taken from the supplement of paper PMC3334620.
# Whole data set: some 33,000 sequences, median “E-score (-0.5 to 0.5)” near -0.021, cut for the highest 2% near 0.32. The list comes from a sample in which the highest values are over-represented; it also holds similar and randomly drawn sequences.
# Target: T1, Zap1 (UniProt P47043)
# T1 sequence: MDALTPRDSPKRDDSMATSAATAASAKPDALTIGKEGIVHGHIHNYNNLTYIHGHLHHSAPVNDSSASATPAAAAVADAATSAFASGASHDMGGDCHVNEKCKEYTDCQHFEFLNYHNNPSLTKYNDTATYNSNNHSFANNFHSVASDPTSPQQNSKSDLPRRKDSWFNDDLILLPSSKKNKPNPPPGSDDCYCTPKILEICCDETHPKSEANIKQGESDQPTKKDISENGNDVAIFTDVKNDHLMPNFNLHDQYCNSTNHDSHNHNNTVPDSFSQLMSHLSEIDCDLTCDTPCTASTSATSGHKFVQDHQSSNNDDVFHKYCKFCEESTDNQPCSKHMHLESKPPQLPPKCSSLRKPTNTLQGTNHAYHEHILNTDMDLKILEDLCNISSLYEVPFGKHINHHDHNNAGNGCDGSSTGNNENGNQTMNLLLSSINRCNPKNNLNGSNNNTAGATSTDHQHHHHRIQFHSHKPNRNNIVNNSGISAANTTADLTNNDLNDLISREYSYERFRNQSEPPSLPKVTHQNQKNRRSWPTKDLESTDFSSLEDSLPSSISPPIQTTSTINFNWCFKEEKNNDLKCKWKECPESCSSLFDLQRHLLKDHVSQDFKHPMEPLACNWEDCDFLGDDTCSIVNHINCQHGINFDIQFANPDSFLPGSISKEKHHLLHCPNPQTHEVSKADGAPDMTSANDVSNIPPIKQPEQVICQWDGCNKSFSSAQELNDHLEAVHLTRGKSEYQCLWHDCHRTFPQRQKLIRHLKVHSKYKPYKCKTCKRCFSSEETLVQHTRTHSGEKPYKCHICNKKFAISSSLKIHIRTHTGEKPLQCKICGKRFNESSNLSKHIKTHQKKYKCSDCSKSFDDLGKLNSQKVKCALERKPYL
# Experiment: PBM E-score (8-mer binding enrichment) (E-score (-0.5 to 0.5)); higher = stronger / more preferred TF binding
# Conditions: protein concentration: 200 nM; construct: GST-full length
# Experimental: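 Universal 'all 10-mer' protein binding microarrays (Agilent AMADID 015681) probed with GST-tagged S. cerevisiae TFs (full-length or DBD) made by in vitro transcription/translation (PURExpress), about 100-200 nM. Bound TF was detected with fluorescent anti-GST. Each ungapped 8-mer (which stands for itself and its reverse complement) is scored by the PBM enrichment score (E-score), a modified Wilcoxon-Mann-Whitney statistic from -0.5 to +0.5, computed with the Universal PBM Analysis Suite. Scale: above 0.35 generally sequence-specific binding.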
row,Sequence,PBM E-score
1,CGAACACA,0.085
2,AAACAGTG,0.0759
3,AACGCTTC,-0.128
4,CGACCACC,0.15
5,CATCCTCC,-0.176
6,AAGGTTGC,0.343
7,TCAAAAAA,0.202
8,GTAACCGA,0.346
9,CTTTCTTC,-0.0581
10,CTAACCTC,0.305
11,GGTCCTAC,-0.105
12,AGTGGCTC,-0.175
13,CTAACCAA,0.262
14,CTCCATGC,-0.229
15,AGAAGGTA,0.286
16,GCAGGGAA,-0.0199
17,AAACCACG,-0.0205
18,AACCTCCT,0.158
19,GACCTTAA,0.324
20,AGGTCAAG,0.277
21,AACCCATT,0.276
22,GCGGGTCA,0.367
23,CAAGACTC,-0.0977
24,CCCCACGC,-0.0232
25,GAACCCCA,0.291

row,Sequence,PBM E-score
1,CCTAGCGC,-0.0463
2,ACCCTACC,0.364
3,CGTTGGCC,-0.138
4,CCACAAAG,0.34
5,CGACAACA,0.0946
6,GACAGTAA,0.0265
7,TACGAATA,0.197
8,GATAACCA,0.426
9,CGTGGTCA,0.195
10,ATCTAGGA,-0.0827
11,GCGTCCCC,-0.249
12,AGTAGCAG,-0.0921
13,GGCCAGTA,0.177
14,GCTTTACA,-0.0896
15,ACTAGCTG,-0.214
16,AACCGCGC,0.24
17,ATGTTAAA,0.0569
18,CGTTTGGA,0.0241
19,CTTGAGCC,-0.111
20,CAAGGAGC,-0.24
21,AAGGGTGC,0.134
22,AACCTACG,0.123
23,CAGTACAG,0.091
24,AGAACCCT,0.321
25,AACCTTGC,0.305

row,Sequence,PBM E-score
1,GCCAGAAC,-0.226
2,TACCCTAA,0.435
3,AACGCTGG,-0.174
4,CGTCTCTA,-0.19
5,AAATAGCT,-0.141
6,CATGGTTC,0.132
7,AACCTAGG,0.232
8,ACGTTATA,0.137
9,GACAGTCA,-0.217
10,CAGGTACC,0.415
11,CCAACAGG,0.0645
12,GAGAGCAA,-0.227
13,ATGGGTTC,0.116
14,CGGTGACA,0.193
15,ACTAACTG,0.126
16,AAAAAGGA,0.15
17,GACCAAGA,0.0225
18,CTTTAACC,0.405
19,GTTATATA,0.359
20,AGGGTGGC,0.293
21,AGGGTAAT,0.38
22,CTACCCGA,0.25
23,ACCCTGAA,0.399
24,GCTCTTGA,-0.213
25,ACCTTTAC,0.307

row,Sequence,PBM E-score
1,GAGTCTTA,-0.368
2,AACCGGTT,0.348
3,AGTAGTCA,-0.276
4,AGTAACGG,0.126
5,ACGAAGGA,-0.166
6,AGGGAGAA,-0.148
7,GGTCATAA,0.379
8,AACATGCG,-0.0232
9,GGGTTATA,0.474
10,AGCGGTTG,0.216
11,CACTAGCA,-0.00655
12,CTATAATC,-0.017
13,CCAGGTTC,-0.159
14,AATGACCA,0.334
15,GAGTAACA,0.135
16,GCGGTTAA,0.356
17,AGGGTTAA,0.461
18,ATGACCCC,0.385
19,AACCAAAA,0.364
20,AAACCAGA,0.165
21,GAGCGCCA,-0.291
22,TACCTCTA,0.347
23,CGCAAACC,0.0968
24,AGGGGGTG,-0.204
25,CCTCTGAA,-0.072

row,Sequence,PBM E-score
1,CGGCGCAG,-0.253
2,CTGTTATC,0.0763
3,GGTCATGA,0.346
4,GGTTAACA,0.32
5,ACCCTGAG,0.378
6,ATGGATTG,-0.0434
7,CATGGTGA,0.0149
8,CACCTTGA,0.179
9,CCGTACCC,0.275
10,ACGGTATG,-0.0688
11,CTAGGTTA,0.42
12,GGAGGGGA,-0.0565
13,CCCTTTTA,0.0826
14,TAAAGGGA,0.145
15,GCGGTACA,0.13
16,AGCTCGAG,-0.0098
17,GTGCCCTA,-0.314
18,CGGTTACG,0.401
19,GGGTTACC,0.463
20,AGATAACG,0.0406
21,CAATCCAG,-0.0505
22,CAAGGTTC,0.0224
23,AAGGGGGT,-0.271
24,TCCTTAAA,0.15
25,GAATGGCC,0.188

row,Sequence,PBM E-score
1,CGGTTAAG,0.289
2,GCGGTAAC,0.32
3,ACGGTTTC,-0.0123
4,CTATAACC,0.446
5,GAGGGTGA,0.126
6,GGTAACTA,0.313
7,CCCATTAA,-0.0317
8,CATAGAGC,-0.238
9,GAACCTCA,0.189
10,GTCCCAAA,0.0529
11,GCGGTAGC,0.0107
12,AGTCATTA,-0.17
13,TCAACCAA,0.118
14,ATCTTAAC,0.142
15,ACCTGCCG,-0.0789
16,AAGAACTC,0.0396
17,ACCCAGCA,0.0307
18,ACCGGTTA,0.372
19,AAAATGTG,-0.0329
20,GTGGTTTA,0.213
21,CACGGTCA,0.262
22,ATCAACAT,0.00735
23,ACCCAGGG,0.0854
24,AGTGCAAC,0.0909
25,AATCAAAG,0.0185

row,Sequence,PBM E-score
1,CGTTAAGA,-0.0174
2,ACTGAATC,-0.0382
3,CGGGGTCA,0.332
4,ATTTAACA,-0.0688
5,ACCCTGAC,0.335
6,AGGTTAAG,0.383
7,AGAGCAAT,-0.181
8,GGTTATAA,0.471
9,GCGCCTAA,0.0328
10,GACGGTTA,0.305
11,GTTAACTA,0.263
12,CGACGCTC,0.0879
13,CTTAACCA,0.376
14,TGTACCAA,0.0671
15,CCCCTAGA,0.147
16,GCAACCCA,0.294
17,GCACCAAC,-0.00297
18,GCGACACC,0.0184
19,AACCCCTC,0.353
20,CGGTACTA,0.0114
21,ACGTACCT,-0.126
22,GCCGAGGC,-0.0423
